# From PubChem BioAssay
# CFTR F508del cor = CFTR F508del correction in bronchial cells; CFBE cells, YFP halide quenching; stimulated with forskolin plus potentiator P3; % fluorescence drop versus neutral controls; activity (quench increase), % at 7.58 µM; actives 0.36% (n = 350,000);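 active = mean added fluorescence quench of at least 8% versus neutral control, with both replicates also reaching 8%; inconclusive = only one of the mean or replicate conditions met; inactive = mean below 8% and not both replicates reaching 8%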;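 note: cells transiently co-express mutant CFTR-F508del with the halide-sensitive YFP; corrector assay measuring rescue of mutant channel to the surface after 24 h compound exposure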
# Vif imaging = blocks HIV Vif function | HEK293T cells, Vif self-association by quenched fluorescence, imaging, 24 h | inhibition, % at 7.49 µM | actives 0.35% (n = 340,000) | AID 602346; in the data active = inhibition above about 50%, passing the limit was not always enough; inconclusive = no clear call, values can overlap the other calls; inactive = below about 31%
# FGF22 binding = binders of recombinant human FGF22 by thermal shift. Q9HCT0. SYPRO orange fluorescence; percent of sucrose octasulfate shift, DMSO zero. activity (Tm shift, normalised), % at 9.99 µM. actives 1.5% (n = 340,000);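 active = mean Tm shift, scaled 0 neutral to 100 positive control, at about 1.3% or above, every replicate too, limit read from the data; inconclusive = no clear call, values can overlap the other calls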
# Target sequence (Q9HCT0 whole entry, looked up): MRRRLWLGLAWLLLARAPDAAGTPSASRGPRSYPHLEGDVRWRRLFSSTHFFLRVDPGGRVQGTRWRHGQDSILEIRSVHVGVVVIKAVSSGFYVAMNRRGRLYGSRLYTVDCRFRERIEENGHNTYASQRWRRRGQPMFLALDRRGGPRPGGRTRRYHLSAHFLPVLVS
# A number is an active result; – = inactive; ? = inconclusive; · = no result shown; + = active, no number. In the library only some 1.7% were active in any assay of this set; here they are far more common.
SMILES,CFTR F508del cor,Vif imaging,FGF22 binding
COc1cccc(NC(=O)Nc2ccc(C)c(Cl)c2)c1,–,–,–
Cc1ccc(CC(NC(=O)c2ccccc2)C(=O)NC(Cc2ccccc2)C(=O)O)cc1 (configuration not stated),–,–,–
COc1ccc(CC(=O)NC(C)CCc2ccccc2)cc1OC (configuration not stated),–,–,–
CCS(=O)(=O)NCC(c1cccnc1)N1CCN(c2ccccc2OC)CC1 (configuration not stated),–,–,–
CCC(=O)Nc1ccc2c(c1)C(=O)N(C)C[C@H](OC)[C@H](C)CN(C(=O)CC1CC1)[C@H](C)CO2,–,·,–
CC(C)Cn1c(SC(C)C(=O)Nc2ccc3c(c2)OCCO3)nc2ccccc2c1=O (configuration not stated),·,–,·
COc1cccc(OCCOc2ccc(/C=C3\C(=N)N4N=C(S(C)(=O)=O)SC4=NC3=O)cc2OC)c1,–,–,–
COc1ccc(NC(=O)Nc2cccc3c2O[C@@H](CN(C)Cc2ccc(C(=O)O)cc2)[C@H](C)CN([C@H](C)CO)C3=O)cc1,–,·,·
C[C@@H]1CCCCO[C@H](CN(C)C(=O)Nc2ccc(C(F)(F)F)cc2)[C@@H](C)CN([C@H](C)CO)C(=O)c2cc(NS(=O)(=O)c3cn(C)cn3)ccc2O1,–,·,1.5
CC(=O)c1ccc(-n2nnnc2SCC(=O)Nc2sc(C)c(C)c2C#N)cc1,–,–,44
COc1ccc(C=NNC(=O)CCCC(=O)NN=Cc2ccc(OC)c(OC)c2)cc1OC,–,–,–
COc1cc(/C=N/NC(=O)c2cc(-c3c(C)nn(-c4ccccc4)c3C)n[nH]2)ccc1O,14,–,–
CCCC(=O)NNC(=O)Nc1ccccc1,–,–,–
CN(Cc1ccccc1)S(=O)(=O)c1ccc2c(c1)NC(=O)CC(=O)N2,·,–,·
COc1cc(-c2nccc3cc4c(cc23)OCO4)cc(OC)c1OC,9.2,–,–
CO[C@H]1CN(C)C(=O)c2cc(NC(=O)c3ccc(F)cc3)ccc2OC[C@H](C)N(C(C)=O)C[C@@H]1C,–,·,–
COc1ccc(/C=C/C(=O)Nc2ccc(C(C)=O)cc2)cc1S(=O)(=O)N1CCOCC1,–,–,–
C[C@H](CO)N1C[C@H](C)[C@H](CN(C)C(=O)Cc2ccccn2)Oc2ncc(-c3ccncc3)cc2C1=O,–,·,–
C[C@H]1CN([C@@H](C)CO)C(=O)Cc2cc(NC(=O)CCC(F)(F)F)ccc2O[C@@H]1CN(C)Cc1ccccc1,–,·,–
O=C(c1ccccc1)N1N=C(C(F)(F)F)CC1(O)c1ccccc1 (configuration not stated),–,–,–
CCC(=O)N1[C@@H](CO)[C@@H]2c3ccccc3N(C(=O)c3ccc4c(c3)OCO4)C[C@@H]21,–,·,–
CN(C(=O)c1cccc(NC(=O)Cc2ccc(NC(=O)C3CCCN(C(=O)C4CCCC4)C3)cc2)c1)C1CCCCC1 (configuration not stated),–,–,–
CCCc1cc(=O)oc2cc(OCc3cc(OC)c(OC)c(OC)c3)c(Cl)cc12,·,105.6,·
COCC(=O)N1CC(=O)N2[C@H](CO)[C@@H](c3ccc(Br)cc3)[C@H]2C1,–,·,–
CCc1ccc(-c2nc(C(N)=O)c3[nH]c(=O)n(-c4ccccc4OC)c3n2)cc1,8.9,–,–
SMILES,CFTR F508del cor,Vif imaging,FGF22 binding
O=c1c2ccccc2nc(/C=C/c2ccc([N+](=O)[O-])o2)n1CCCO,·,+,·
Clc1nc(Nc2ccccc2)nc(Nc2ccccc2)n1,·,–,·
CC(=O)OC1CCC2(C)C(=CCC3C2CCC2(C)C3CC3ON=C(C)C32)C1 (configuration not stated),11,–,–
C[C@@H]1CN([C@@H](C)CO)C(=O)c2cc(C#CC(C)(C)O)cnc2O[C@H]1CN(C)C(=O)C1CCC1,–,·,–
C[C@@H]1CN([C@@H](C)CO)C(=O)Cc2cc(NC(=O)CCN3CCOCC3)ccc2O[C@@H]1CN(C)C(=O)NC1CCCCC1,–,·,·
O=C(COc1ccccc1)Nc1ccc(NC(=O)c2ccco2)cc1,–,–,44
Cc1cc(S(=O)(=O)NC2CCCCC2)ccc1OCC(=O)NCC1CCCO1 (configuration not stated),–,–,–
COc1ccc(-c2cc3ccc(OC)cc3cn2)cc1,–,–,–
O=C(C[C@@H]1C[C@@H]2c3cc(NS(=O)(=O)c4ccc(F)cc4)ccc3O[C@@H]2[C@H](CO)O1)NC1CCCC1,–,·,–
FC(F)(F)c1nnc(-c2ccccc2)nc1Oc1ccc(Cl)cc1Cl,·,51,·
CCc1cc2c(nc1CC)CCCN2S(=O)(=O)c1ccccc1C,–,·,–
CCCC(=O)Nc1ccc2c(c1)C(=O)N(C)C[C@@H](OC)[C@H](C)CN(C(=O)CN1CCOCC1)[C@H](C)CO2,8.4,·,–
Cc1ccsc1CNS(=O)(=O)c1ccc(F)cc1,–,–,–
O=S1(=O)N=C(N/N=C/c2ccc(Br)o2)c2ccccc21,·,–,43
COc1cccc(NC(=O)CSc2cccc[n+]2[O-])c1,–,–,–
O=C(C[C@@H]1C=C[C@@H](NS(=O)(=O)c2ccc(F)cc2)[C@H](CO)O1)NC1CCC1,–,·,–
NC(N)=Nc1nc(-c2ccccc2)c2ccccc2n1,–,–,–
O=C(Nc1ccc2c(c1)nc1n2CCSC1)c1ccccc1,·,–,·
O=C1c2[nH]nc(-c3ccccc3)c2C(c2ccccc2)N1c1ccccc1 (configuration not stated),–,·,43.5
O=C(NC(=O)N1CCN(c2ccccc2F)CC1)c1ccccc1,–,88.5,–
COc1cc(/C=C2/C(=N)N3C(=NC2=O)SN=C3S(=O)(=O)C(C)C)ccc1OC(=O)c1ccco1,–,–,1.4
NC[C@H]1O[C@@H](n2ccc(N)nc2=O)[C@H](O)[C@@H]1O,–,–,–
CC(C)(CO)CNC(=O)CCc1nnc(CCCc2ccccc2)o1,–,–,43
COc1ccccc1S(=O)(=O)N[C@@H]1CC[C@H](CC(=O)NCc2cccc(F)c2)O[C@@H]1CO,–,·,–
CC(C)(C)c1ccc(COC(=O)Nc2ccc(F)cc2)cc1,·,–,–
SMILES,CFTR F508del cor,Vif imaging,FGF22 binding
CO[C@@H]1CN(C)C(=O)c2ccc(NC(=O)CC(F)(F)F)cc2OC[C@H](C)N(C(C)=O)C[C@@H]1C,–,·,–
COc1ccc(NC(=O)N(C)C[C@H]2Oc3ccc(NS(=O)(=O)c4ccccc4)cc3C(=O)N([C@H](C)CO)C[C@H]2C)cc1,–,·,–
COc1ccc(NC(=O)c2noc(C(C)C)c2[N+](=O)[O-])cc1,–,–,–
CN(CC(=O)NCCc1ccc(S(N)(=O)=O)cc1)S(=O)(=O)c1ccc(Br)s1,–,62,–
CCC(=O)N1C[C@@H](C)[C@H](OC)CN(C)C(=O)c2ccc(NC(=O)c3cnccn3)cc2OC[C@H]1C,–,·,–
O=S(=O)(Cc1ccccc1)N1CCCCN2[C@H](CO)[C@H](c3ccc(-c4cncnc4)cc3)[C@@H]2C1,–,·,–
COc1cc2c(cc1OC)C(c1cccs1)N(C(=O)c1cccnc1)CC2 (configuration not stated),9.9,·,–
CO[C@H]1CN(C)C(=O)c2ccc(NS(=O)(=O)c3cccc(C)c3)cc2OC[C@H](C)NC[C@H]1C,–,·,·
CO[C@@H]1CN(C)C(=O)c2ccc(NC(=O)C3CC3)cc2OC[C@@H](C)N(Cc2nccs2)C[C@H]1C,–,·,–
COc1ccc(/C=C/C(=O)c2ccc(O)cc2)cc1,–,–,1.5
Cc1cc(C)n(-c2ncnc3ccccc23)n1,–,–,43
Cc1cc(C)n(CC(=O)NC2C(=O)N3C(C(=O)O)=C(CSc4nnc(C)s4)CSC23)n1 (configuration not stated),–,–,–
COCc1cc(C)nc(OCC(=O)N/N=C/c2ccc(O)cc2O)c1C#N,–,–,44
CCCCNc1c(-c2ccc(OC)c(Sc3ccc(OC)cc3)c2)nc2cnccn12,–,61,–
